# From PubChem BioAssay (NCI)
# Compounds without any hit were thinned out: in the full panel of roughly 83,000, 20% have a hit.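 Assay: single dose, 48 h. Readout: percent growth (0 = no net growth; negative = cell death). Active: <10.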 Values without a mark were called inactive. Active and inactive are the calls of the source.
# Tests used:
# Assay in all cases: NCI-60 one-dose screen, 48 h (100 = growth as untreated, 0 = no growth, -100 = all killed)
# Settings in all cases: 10 µM unless noted
# T-47D breast = test system: T-47D breast
# BT-549 breast = test system: BT-549 breast
# MDA-MB-435 melanoma = test system: MDA-MB-435 melanoma
# SW-620 colon = test system: SW-620 colon
# MCF7 breast = test system: MCF7 breast
# HCT-116 colon = test system: HCT-116 colon
# HCC-2998 colon = test system: HCC-2998 colon
# KM12 colon = test system: KM12 colon
SMILES,growth (T-47D breast),growth (BT-549 breast),growth (MDA-MB-435 melanoma),growth (SW-620 colon),growth (MCF7 breast),growth (HCT-116 colon),growth (HCC-2998 colon),growth (KM12 colon)
COCc1nc2ccccc2[nH]1,104%,164%,102%,106%,88.7%,99.9%,106%,106%
O=C1/C(=C/c2cccc(OCc3ccccc3)c2)Oc2cc(OCCN3CCCCC3)ccc21,89.9%,75.6%,85.4%,67.3%,50.7%,52.8%,93.3%,67.9%
Cc1cccc([N+](=O)[O-])c1I,104%,110%,103%,108%,114%,112%,101%,112%
CO[C@H]1CC[C@@]2(C)C(=CC[C@H]3[C@@H]4C[C@H](O)C[C@@]4(C)CC[C@@H]32)C1,54%,79.5%,-16.9% (active),28.8%,25.7%,29.2%,68.4%,35.7%
COc1ccc(-c2cc(-c3ccccc3)nc(NCCNc3ccnc4cc(Cl)ccc34)n2)cc1,-64.6% (active),-69.4% (active),-68.8% (active),-68.2% (active),-75.7% (active),-74.1% (active),-81.1% (active),-72.7% (active)
Cc1nc(-c2ccccc2)sc1CC#N,103%,113%,105%,103%,102%,108%,109%,107%
C=C(C)[C@@H]1CC[C@]2(C(=O)OC)CC[C@]3(C)[C@H](CC[C@@H]4[C@@]5(C)CC/C(=N\OCCC(=NCCC#N)NOCCC#N)C(C)(C)[C@@H]5CC[C@]43C)[C@@H]12,15.1% [100 µM],4.4% [100 µM] (active),14.6% [100 µM],22% [100 µM],12.4% [100 µM],4.16% [100 µM] (active),26.9% [100 µM],10.9% [100 µM]
COc1cc(NN=C(c2ccc(O)cc2)c2ccc(O)cc2)c([N+](=O)[O-])cc1[N+](=O)[O-],-10.1% (active),111%,95.6%,98.9%,1.9% (active),1.31% (active),2.63% (active),73.2%
COc1ccc(NC(=S)NNc2ccc(-c3ccc(OC)c(OC)c3)nn2)cc1,96.4%,98.5%,107%,102%,96.5%,102%,109%,104%
CC(C)OC(=O)Nc1cc(F)ccc1F,94.8%,111%,99.4%,99.8%,97.1%,105%,98.3%,103%
O=C(NCc1ccccc1)C(Cl)Cl,102%,122%,103%,107%,90.1%,108%,107%,101%
Cc1cccc(C[C@H](NC(=O)Nc2ccc(Cl)cc2F)C(=O)N[C@@H]2C(=O)N3C[C@H](O)C[C@H]3C(=O)N3CCCC[C@H]3C(=O)N[C@@H](C)C(=O)N3C[C@H](C)C[C@H]3C(=O)O[C@H]2C)c1,5.41% (active),-9.79% (active),-5.25% (active),20.7%,6.39% (active),-31.6% (active),-49% (active),-31.4% (active)
CC1(C)CC[C@]23CC[C@]4(C)[C@H](CC[C@@H]5[C@@]6(C)C/C(=C/c7ccncc7)C(=O)C(C)(C)[C@@H]6CC[C@]54C)[C@H]2[C@H]1OC3=O,62.6% [100 µM],52.4% [100 µM],78.7% [100 µM],80.8% [100 µM],70.1% [100 µM],47.9% [100 µM],78.2% [100 µM],81.3% [100 µM]
C[C@H]1[C@H](C)CC[C@]2(C(=O)O)CC[C@]3(C)C(=CC[C@@H]4[C@@]5(C)C/C(=C/c6cccnc6)[C@H](O)C(C)(C)[C@@H]5CC[C@]43C)[C@H]12,15.2% [100 µM],-7.55% [100 µM] (active),7.2% [100 µM] (active),14.9% [100 µM],3.47% [100 µM] (active),-24.6% [100 µM] (active),-8.19% [100 µM] (active),-37.1% [100 µM] (active)
COc1ccc(C(=O)/C=C/c2ccccn2)c(O)c1,61.6%,76.5%,77.3%,43.4%,15.9%,76.5%,93.6%,51.1%
